# Screening results as filed in PubChem.
# A selection: hits, their analogues and other compounds. The true share with any hit is near 27%.
# CYP2C9 activ: CYP2C9 (human) activation. AID 1024. 96,000 compounds, 1.4% hits. recombinant CYP2C9, luciferin-H conversion, luminescence; hits give high values; factor 1 = untreated enzyme, 0 = blocked. activation factor at 5 µM. P11712;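 active = activation factor of 2 or more for CYP2C9 at a 5 µM dose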;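 note: 0 = sulfaphenazole-blocked wells and 1 = vehicle-only wells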
# Cav32 inh: inhibitors of human Cav3.2 T-type calcium channel; 100,000 compounds, 4% hits; B-score at 10 µM; Cav3.2-expressing cells, Fluo-4 calcium fluorescence FDSS; hits give low values;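 active = single-dose well whose peak fluorescence ratio is a statistical outlier from its plate by either plate-standardised score or position-corrected B-score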
# CYP2C9 inh: human CYP2C9 inhibition; AID 777; inhibition, % at 5 µM; P11712; 96,000 compounds, 20% hits; CYP2C9 Supersomes, luciferin-H conversion, luminescence;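 active = blocking of liver enzyme CYP2C9 beyond about 50% at 5 µM, limit read from the data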
# PTK2B oligo ant: blocks oligomerization of human Pyk2 in cells; Q14289; Q293 cells, Pyk2 FERM NanoBiT luminescence; hits give low values; z-score (the deposit names both 25 µM and 10 µM); 99,000 compounds, 0.83% hits; AID 1347419;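 active = Z-score of -3 or lower, scaled per plate to the spread of control and sample wells; inactive = z-score above -3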;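 note: negative z-score means lost luminescence so less FERM oligomerization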
# CYP2C19 activ: cytochrome P450 2C19 (human) activation; P33261; recombinant CYP2C19, luciferin-H EGE luminescence; hits give high values; 0 = fully inhibited enzyme, 1 = untreated enzyme; activation factor at 5 µM; 96,000 tested, under 10 active; AID 1025;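 active = activation factor of at least 2 at 5 µM in the primary screen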;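 note: 0 = wells with 2.5 mM tranylcypromine and 1 = vehicle-only wells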
# CYP2C19 inhib: inhibitors of human CYP2C19. P33261. inhibition, % at 5 µM. CYP2C19 Supersomes, luciferin-H EGE luminescence, 30 min. 96,000 compounds, 21% hits;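 active = CYP2C19 inhibition above a set limit at 5 µM in the primary screen, cut at about 50% in these data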;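 note: plate controls were negative control wells for no effect and 2.5 mM tranylcypromine positive control for full effect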
# Active calls of the source: *; · = no result shown.
SMILES,CYP2C9 activ,Cav32 inh,CYP2C9 inh,PTK2B oligo ant,CYP2C19 activ,CYP2C19 inhib
Cc1nn(Cc2ccccc2)c2c1C(c1cccc(Cl)c1)C(C#N)=C(N)O2 (stereo unspecified),0.1,0.005,91*,-2,0.1,85*
O=C(CSc1nnc(-c2ccncc2)n1CC1CCCO1)Nc1cccc(O)c1 (stereo unspecified),0.3,-0.42,67*,0.93,0.6,36
CCOc1cc(N2CCOCC2)c(OCC)cc1NC(=O)CSc1cccc[n+]1[O-],0.7,1,33,-0.1,1,2
COc1ccc(CCNS(=O)(=O)c2ccc(N3CCCC3=O)cc2)cc1,·,-0.01,·,1.2,·,·
CCCNC(=O)C(=O)c1cccn1-c1ccsc1C(=O)OC,0.9,0.54,8,-0.32,0.7,27
CCCCOc1ccccc1NC(=O)CC1Nc2ccccc2NC1=O (stereo unspecified),0.4,-0.84,64*,-1.4,0.7,26
Cc1ccc(-c2nc(Nc3ccccc3)n[nH]2)cc1,0.7,0.13,27,-1,0.3,69*
CCC(C)[C@H](NC(=O)NC(C)C)C(=O)O (stereo partly specified),·,·,·,0.49,·,·
O=C(CN1C(=O)c2ccccc2C1=O)N1CCOCC1,0.8,-0.25,15,0.6,0.9,10
CN(C1CCCCC1)S(=O)(=O)Cc1ccccc1,0.8,1.1,16,0.27,0.5,54*
O=C(O)c1c(Cl)c(Cl)c(Cl)c(Cl)c1C(=O)N1CCCC1,1,0.23,-3,0.48,1,-4
COC(=O)c1cc2oc(C)cc2n1CC(=O)N(C)c1ccccc1,0.8,0.78,19,-0.85,0.4,64*
COc1ccc(OC)c(NC(=O)c2cc(-c3cc(Cl)ccc3O)n[nH]2)c1,2.4*,0.046,-143,-2,1,3
COc1ccc(CCNC(=O)c2c(-c3ccccc3Cl)noc2C)cc1,0.3,-0.2,68*,0.07,0.2,80*
CCn1c(=O)c2cc(C(=O)N3CCOCC3)sc2c2ccccc21,1.4,-0.16,-44,·,0.8,22
Cc1noc2ncnc(Sc3c(Cl)cccc3Cl)c12,0.5,-0.06,52*,-1,0,97*
Cc1cccc(-c2noc(-c3cc4ccccc4oc3=O)n2)c1,1,-0.84,1,-0.47,0.7,27
COc1ccc(NC(=O)CN2CCC(C(N)=O)CC2)cc1,1.2,0.44,-25,2.1,1.1,-13
C=CCn1cc(C(=O)NCCCOC)c(=O)c2cc(S(=O)(=O)N(CC)CC)ccc21,0.4,0.97,59*,-0.48,1.1,-8
Cc1c(Cl)c([N+](=O)[O-])nn1CC(=O)Nc1c(C)n(C)n(-c2ccccc2)c1=O,0.9,-0.043,10,-0.02,0.7,30
COc1cccc(-n2c(SCC(=O)NC(C)(C)C)nnc2-c2ccoc2C)c1,0.9,0.4,11,-0.11,0.3,73*
NC(=O)c1cn(-c2ccccc2)nc1-c1cccnc1,0.7,1.4,26,-0.11,1,-2
CC(=O)O[C@H]1CC[C@]2(C)[C@H]3CC=C4[C@@H]5[C@@H](C)[C@H](C)CC[C@]5(C(=O)O)CC[C@@]4(C)[C@]3(C)CC[C@H]2C1(C)C,·,-0.72,·,·,·,·
COc1ccc(CNC(=O)Oc2ccccc2)cc1Cl,2.4*,-5.2*,-140,0.24,0.4,63*
Cc1cccc(C(=O)Nc2sc(C)c(-c3ccccc3)c2C#N)c1,0.8,-2,19,-0.79,0.6,38
SMILES,CYP2C9 activ,Cav32 inh,CYP2C9 inh,PTK2B oligo ant,CYP2C19 activ,CYP2C19 inhib
COc1ccccc1-c1c(C)nn2c(N3CCCCCC3)cc(C)nc12,0.9,-1.5,9,·,0.9,6
O=C(Nc1ccc(S(=O)(=O)N2CCCCC2)cc1)c1ccc(CN2CCc3ccccc3C2)cc1,0.3,-2.4,68*,0.74,0.5,49
CCNC(=S)NNC(=O)c1cccc(Br)c1,1,-0.036,1,0.36,0.8,18
CC(=O)c1c(C)nc(-c2ccc(Cl)cc2Cl)n1O,·,0.8,·,0.02,·,·
Cc1ccc(-n2cnc3scc(-c4cccs4)c3c2=O)cc1,·,-1.1,·,-0.23,·,·
Cc1ccc(C(=O)NCc2ccc3c(c2)OCO3)cc1S(=O)(=O)N1CCOCC1,0.2,0.04,76*,-0.14,0.3,66*
C(=N\n1cnnc1)/c1cccc(Oc2ccccc2)c1,0.4,0.69,57*,2,0.2,77*
CCOC(=O)N1CCC(NC(=O)C2CCCN(C(=O)N3CCOc4ccccc43)C2)CC1 (stereo unspecified),0.2,0.63,80*,1.2,0.8,16
CC(C)(C)OC(=O)N1CCN(C(=O)[C@H](Cc2ccc(O)cc2)n2cc(CCO)nn2)CC1,·,-0.49,·,·,·,·
Cc1ccccc1-c1noc(-c2ccc(O)cc2)n1,0.8,0.54,18,-1.8,0.4,59*
CCN(CC(=O)Nc1cc(C)nn1-c1nc(C)cc(C)n1)Cc1ccccc1,0.2,·,83*,-0.17,0.3,69*
CCOc1ccccc1NC(=S)NCc1ccco1,1.3,0.98,-31,-0.21,0.1,87*
Cc1nc(C(=O)N(C)C)nn1-c1cc(Cl)cc(Cl)c1,1,1.1,-1,1,1,-1
O=C(CSc1nncc2ccccc12)N1CCOCC1,1.1,0.5,-9,0.06,0.8,15
Cc1ccc(N(C(C)C(=O)Nc2cc(Cl)ccc2Oc2ccccc2)S(C)(=O)=O)cc1 (stereo unspecified),0.2,-2.7,77*,-1,0.1,86*
CC(C)OC(=O)C1C2C=CC3(CN(Cc4cccs4)C(=O)C13)O2 (stereo unspecified),0.9,-0.31,8,0.73,0.8,25
CC(C)(C)c1ccc(S(=O)(=O)N2C=CC(C(F)(F)F)=NCC2)cc1,0.9,-0.57,12,-0.24,0.1,86*
Cc1noc(C)c1C(=O)NCc1ccccc1,1.1,0.54,-15,0.57,0.8,18
Cc1sc(NC(=O)CSc2nnnn2C2CCCCC2)c(C#N)c1C,0.9,·,12,-0.32,1,4
COC(=O)c1c(NC(=O)CN2CCCC(C)C2)c2c(C)cccc2n1C (stereo unspecified),1,-0.84,-3,0.64,0.9,11
COc1cccc(-n2c(=O)c3cc(OC)c(OC)cc3n(CC(=O)Nc3cc(C)[nH]n3)c2=O)c1,·,·,·,0.7,·,·
COC(=O)[C@H](CCSC)NC(=O)Nc1ccc(C)c(C)c1,0.8,-0.028,22,-0.32,0.4,62*
COCCn1c(C)cc(C(=O)CSc2ccc(NC(C)=O)cc2)c1C,0.9,0.087,6,0.06,0.1,93*
Cc1ccc(NC(=O)CNc2ccc(OC(C)C)cc2)c(C)c1,·,-2,·,-0.39,·,·
Cc1cc(Nc2ccccc2)n(-c2ccccc2)n1,0.3,-8.4*,75*,-0.75,0.1,90*
CCOC(=O)CC(=O)CSc1nc(N)c(C#N)c(-c2ccc(F)cc2)c1C#N,0.5,-0.3,53*,-0.36,0.4,62*
Cc1cc(NC(=O)c2cc(-c3ccccc3)on2)no1,1,0.03,0,0.81,1.1,-15
